Measurements from the supplement of paper PMC6897291.

What was measured:
[1] = system: U-2932; assay: growth inhibition by drug alone (1 - RLU/untreated control) (fraction); higher = stronger inhibition; conditions: 177Lu-lilotomab satetraxetan 0 ug/ml
Summary of the method: (§1)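 Compound doses on the pre-printed Selleck Cambridge Cancer Compound library plates were 10/100 nM for RIVA cells and 10/1,000 nM for U-2932 cells, seeded at 3,000 cells/well. Before seeding, cells were washed after 18 h with or without a radiolabelled anti-CD37 antibody conjugate (~600 MBq/mg; 0.5 µg/ml RIVA, 1 µg/ml U-2932). Growth inhibition was derived from RealTime-Glo luminescence relative to untreated no-drug control wells. Readings were taken daily starting on day 3, each after 1 h at 37°C, and each well's RLU was divided by the mean of 48 such wells per plate and subtracted from 1.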

[2] = system: RIVA; assay: as above; conditions: 177Lu-lilotomab satetraxetan 0 ug/ml
Summary of the method: as §1

[3] = system: U-2932; assay: growth inhibition by drug plus 177Lu-lilotomab satetraxetan (1 - RLU/untreated control) (fraction); higher = stronger inhibition; conditions: 177Lu-lilotomab satetraxetan 1 ug/ml
Summary of the method: as §1

[4] = system: RIVA; assay: as above; conditions: 177Lu-lilotomab satetraxetan 0.5 ug/ml
Summary of the method: as §1

| SMILES | growth inhibition by drug alone ([1]; 10 nM, time (day): 3) | growth inhibition by drug alone ([1]; 10 nM, time (day): 4) | growth inhibition by drug alone ([1]; 10 nM, time (day): 5) | growth inhibition by drug alone ([1]; 10 nM, time (day): 6) | growth inhibition by drug alone ([1]; 1000 nM, time (day): 3) | growth inhibition by drug alone ([1]; 1000 nM, time (day): 4) | growth inhibition by drug alone ([1]; 1000 nM, time (day): 5) | growth inhibition by drug alone ([1]; 1000 nM, time (day): 6) | growth inhibition by drug alone ([2]; 10 nM, time (day): 3) | growth inhibition by drug alone ([2]; 10 nM, time (day): 4) | growth inhibition by drug alone ([2]; 10 nM, time (day): 5) | growth inhibition by drug alone ([2]; 10 nM, time (day): 6) | growth inhibition by drug alone ([2]; 100 nM, time (day): 3) | growth inhibition by drug alone ([2]; 100 nM, time (day): 4) | growth inhibition by drug alone ([2]; 100 nM, time (day): 5) | growth inhibition by drug alone ([2]; 100 nM, time (day): 6) | growth inhibition by drug plus 177Lu-lilotomab satetraxetan ([3]; 10 nM, time (day): 3) | growth inhibition by drug plus 177Lu-lilotomab satetraxetan ([3]; 10 nM, time (day): 4) | growth inhibition by drug plus 177Lu-lilotomab satetraxetan ([3]; 10 nM, time (day): 5) | growth inhibition by drug plus 177Lu-lilotomab satetraxetan ([3]; 10 nM, time (day): 6) | growth inhibition by drug plus 177Lu-lilotomab satetraxetan ([3]; 1000 nM, time (day): 3) | growth inhibition by drug plus 177Lu-lilotomab satetraxetan ([3]; 1000 nM, time (day): 4) | growth inhibition by drug plus 177Lu-lilotomab satetraxetan ([3]; 1000 nM, time (day): 5) | growth inhibition by drug plus 177Lu-lilotomab satetraxetan ([3]; 1000 nM, time (day): 6) | growth inhibition by drug plus 177Lu-lilotomab satetraxetan ([4]; 10 nM, time (day): 3) | growth inhibition by drug plus 177Lu-lilotomab satetraxetan ([4]; 10 nM, time (day): 4) | growth inhibition by drug plus 177Lu-lilotomab satetraxetan ([4]; 10 nM, time (day): 5) | growth inhibition by drug plus 177Lu-lilotomab satetraxetan ([4]; 10 nM, time (day): 6) | growth inhibition by drug plus 177Lu-lilotomab satetraxetan ([4]; 100 nM, time (day): 3) | growth inhibition by drug plus 177Lu-lilotomab satetraxetan ([4]; 100 nM, time (day): 4) | growth inhibition by drug plus 177Lu-lilotomab satetraxetan ([4]; 100 nM, time (day): 5) | growth inhibition by drug plus 177Lu-lilotomab satetraxetan ([4]; 100 nM, time (day): 6) |
| --- | --- | --- | --- | --- | --- | --- | --- | --- | --- | --- | --- | --- | --- | --- | --- | --- | --- | --- | --- | --- | --- | --- | --- | --- | --- | --- | --- | --- | --- | --- | --- | --- |
| Nc1nccc(-c2ccc3noc(-c4ccc(Cl)cc4)c3c2)n1 [PIM-1 Inhibitor 2] | 0.154 | 0.0795 | 7.17e-05 | -0.0865 | 0.121 | 0.133 | 0.0739 | 0.0111 | 0.115 | 0.126 | 0.0578 | -0.0926 | 0.116 | 0.161 | 0.123 | 0.0468 | 0.0725 | 0.102 | 0.129 | 0.208 | 0.106 | 0.208 | 0.188 | 0.253 | 0.465 | 0.59 | 0.607 | 0.604 | 0.451 | 0.536 | 0.524 | 0.507 |
| CNC(=O)c1ccc(N2C(=S)N(c3ccc(C#N)c(C(F)(F)F)c3)C(=O)C2(C)C)cc1F [MDV3100 (Enzalutamide)] | 0.0921 | 0.0374 | -0.126 | -0.107 | 0.019 | 0.0335 | -0.0413 | -0.0245 | 0.0909 | 0.0471 | 0.0315 | -0.246 | -0.0634 | -0.143 | -0.144 | -0.21 | 0.0217 | 0.0789 | 0.128 | 0.16 | 0.0172 | 0.0892 | 0.116 | 0.182 | 0.559 | 0.587 | 0.59 | 0.602 | 0.519 | 0.555 | 0.553 | 0.556 |
| Nc1ccc(C(=O)Nc2cccc(-c3nc(N4CCOCC4)c4oc5ncccc5c4n3)c2)cn1 | 0.123 | 0.0927 | 0.0179 | -0.0139 | 0.195 | 0.203 | 0.118 | 0.206 | -0.00332 | -0.02 | -0.0954 | -0.385 | 0.0916 | 0.0201 | 0.0261 | -0.0381 | 0.00496 | 0.0368 | 0.0937 | 0.133 | 0.163 | 0.259 | 0.223 | 0.329 | 0.467 | 0.548 | 0.558 | 0.579 | 0.541 | 0.566 | 0.558 | 0.533 |
| OCCn1cc(-c2ccc3c(c2)CC/C3=N\O)c(-c2ccncc2)n1 | -0.0296 | -0.0312 | -0.153 | -0.152 | -0.112 | -0.139 | -0.146 | -0.12 | -0.166 | -0.13 | -0.183 | -0.335 | -0.39 | -0.208 | -0.171 | -0.236 | -0.00182 | 0.0536 | 0.0736 | 0.0788 | -0.118 | -0.0611 | -0.0101 | 0.0758 | 0.513 | 0.569 | 0.578 | 0.59 | 0.436 | 0.551 | 0.585 | 0.602 |
